# Reference: paper PMC11006913
# Tests used:
# Test in all cases: PBM; 200 nM protein, PBS
# Conditions in all cases: dsDNA, one strand shown
# HESX1 [1] = biological target: HESX1 (Homo sapiens, UniProt Q9UBX0 95-180, R165K)
# HOXB4 [2] = biological target: HOXB4 (Homo sapiens, UniProt P17483 148-234)
# SHOX [3] = biological target: SHOX (Homo sapiens, UniProt O15266 103-189)
# HESX1 [4] = biological target: HESX1 (Homo sapiens, UniProt Q9UBX0 95-180)
# HOXA4 = HOXA4 (Homo sapiens, UniProt Q00056 201-287, R217L)
# HOXB4 [5] = biological target: HOXB4 (Homo sapiens, UniProt P17483 148-234, V174I)
# MSX2 [6] = biological target: MSX2 (Homo sapiens, UniProt P35548 130-214, R199I)
# ALX3 [7] = biological target: ALX3 (Homo sapiens, UniProt O95076 139-225, N203Q)
# SHOX [8] = biological target: SHOX (Homo sapiens, UniProt O15266 103-189, R173C)
# ALX3 [9] = biological target: ALX3 (Homo sapiens, UniProt O95076 139-225)
# PROP1 [10] = biological target: PROP1 (Homo sapiens, UniProt O75360 56-141)
# HESX1 [11] = biological target: HESX1 (Homo sapiens, UniProt Q9UBX0 95-180, R109Q)
# PROP1 [12] = biological target: PROP1 (Homo sapiens, UniProt O75360 56-141, R99H)
# ALX3 [13] = biological target: ALX3 (Homo sapiens, UniProt O95076 139-225, L168Q)
# HESX1 [14] = biological target: HESX1 (Homo sapiens, UniProt Q9UBX0 95-180, P111T)
# ALX3 [15] = biological target: ALX3 (Homo sapiens, UniProt O95076 139-225, L168V)
# PROP1 [16] = biological target: PROP1 (Homo sapiens, UniProt O75360 56-141, F88S)
# MSX2 [17] = biological target: MSX2 (Homo sapiens, UniProt P35548 130-214, F161Y)
# HESX1 [18] = biological target: HESX1 (Homo sapiens, UniProt Q9UBX0 95-180, F115L)
# ALX3 [19] = biological target: ALX3 (Homo sapiens, UniProt O95076 139-225, N203S)
# Chain of ALX3 (Homo sapiens, UniProt O95076 139-225, N203S) (O95076 139-225 N203S): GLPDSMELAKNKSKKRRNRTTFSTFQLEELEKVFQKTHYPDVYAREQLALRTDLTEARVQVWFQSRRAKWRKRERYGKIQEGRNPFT
# Chain of MSX2 (Homo sapiens, UniProt P35548 130-214, F161Y) (P35548 130-214 F161Y): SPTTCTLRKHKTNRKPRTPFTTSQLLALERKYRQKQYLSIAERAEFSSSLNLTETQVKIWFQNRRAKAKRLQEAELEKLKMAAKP
# Chain of HOXB4 (Homo sapiens, UniProt P17483 148-234, V174I) (P17483 148-234 V174I): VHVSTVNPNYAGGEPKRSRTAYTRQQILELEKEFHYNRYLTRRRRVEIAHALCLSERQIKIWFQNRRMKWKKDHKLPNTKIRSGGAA
# Chain of ALX3 (Homo sapiens, UniProt O95076 139-225) (O95076 139-225): as the sequence (O95076 139-225 N203S) above, with S65N counted along it
# Chain of HESX1 (Homo sapiens, UniProt Q9UBX0 95-180, R109Q) (Q9UBX0 95-180 R109Q): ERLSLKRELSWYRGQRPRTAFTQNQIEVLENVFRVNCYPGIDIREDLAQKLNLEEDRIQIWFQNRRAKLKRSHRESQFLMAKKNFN
# Chain of ALX3 (Homo sapiens, UniProt O95076 139-225, L168Q) (O95076 139-225 L168Q): as the sequence (O95076 139-225 N203S) above, with L30Q, S65N counted along it
# Chain of HOXB4 (Homo sapiens, UniProt P17483 148-234) (P17483 148-234): as the sequence (P17483 148-234 V174I) above, with I27V counted along it
# Chain of ALX3 (Homo sapiens, UniProt O95076 139-225, L168V) (O95076 139-225 L168V): as the sequence (O95076 139-225 N203S) above, with L30V, S65N counted along it
# Chain of MSX2 (Homo sapiens, UniProt P35548 130-214, R199I) (P35548 130-214 R199I): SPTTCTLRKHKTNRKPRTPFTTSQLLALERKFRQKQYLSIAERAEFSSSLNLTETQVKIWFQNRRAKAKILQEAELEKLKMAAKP
# Chain of HESX1 (Homo sapiens, UniProt Q9UBX0 95-180, P111T) (Q9UBX0 95-180 P111T): as the sequence (Q9UBX0 95-180 R109Q) above, with Q15R, P17T counted along it
# Chain of SHOX (Homo sapiens, UniProt O15266 103-189, R173C) (O15266 103-189 R173C): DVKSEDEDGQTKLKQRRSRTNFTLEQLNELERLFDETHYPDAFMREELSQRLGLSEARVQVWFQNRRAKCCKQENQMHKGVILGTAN
# Chain of HESX1 (Homo sapiens, UniProt Q9UBX0 95-180, R165K) (Q9UBX0 95-180 R165K): as the sequence (Q9UBX0 95-180 R109Q) above, with Q15R, R71K counted along it
# Chain of PROP1 (Homo sapiens, UniProt O75360 56-141, F88S) (O75360 56-141 F88S): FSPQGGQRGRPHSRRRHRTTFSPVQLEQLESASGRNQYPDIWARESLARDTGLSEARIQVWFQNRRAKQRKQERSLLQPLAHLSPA
# Chain of SHOX (Homo sapiens, UniProt O15266 103-189) (O15266 103-189): as the sequence (O15266 103-189 R173C) above, with C71R counted along it
# Chain of HOXA4 (Q00056 201-287 R217L): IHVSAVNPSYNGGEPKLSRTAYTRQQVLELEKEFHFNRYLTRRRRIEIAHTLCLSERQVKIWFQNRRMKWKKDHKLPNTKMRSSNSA
# Chain of ALX3 (Homo sapiens, UniProt O95076 139-225, N203Q) (O95076 139-225 N203Q): as the sequence (O95076 139-225 N203S) above, with S65Q counted along it
# Chain of HESX1 (Homo sapiens, UniProt Q9UBX0 95-180, F115L) (Q9UBX0 95-180 F115L): as the sequence (Q9UBX0 95-180 R109Q) above, with Q15R, F21L counted along it
# Chain of PROP1 (Homo sapiens, UniProt O75360 56-141) (O75360 56-141): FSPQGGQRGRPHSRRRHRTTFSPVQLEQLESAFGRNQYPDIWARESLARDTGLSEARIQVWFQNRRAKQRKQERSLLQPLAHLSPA
# Chain of HESX1 (Homo sapiens, UniProt Q9UBX0 95-180) (Q9UBX0 95-180): as the sequence (Q9UBX0 95-180 R109Q) above, with Q15R counted along it
# Chain of PROP1 (Homo sapiens, UniProt O75360 56-141, R99H) (O75360 56-141 R99H): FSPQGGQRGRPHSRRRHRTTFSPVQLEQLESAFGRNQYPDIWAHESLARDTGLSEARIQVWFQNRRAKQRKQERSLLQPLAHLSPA
Sequence,binding signal (HESX1 [1]),binding signal (HOXB4 [2]),binding signal (SHOX [3]),binding signal (HESX1 [4]),binding signal (HOXA4),binding signal (HOXB4 [5]),binding signal (MSX2 [6]),binding signal (ALX3 [7]),binding signal (SHOX [8]),binding signal (ALX3 [9]),binding signal (PROP1 [10]),binding signal (HESX1 [11]),binding signal (PROP1 [12]),binding signal (ALX3 [13]),binding signal (HESX1 [14]),binding signal (ALX3 [15]),binding signal (PROP1 [16]),binding signal (MSX2 [17]),binding signal (HESX1 [18]),binding signal (ALX3 [19])
GATAATTA,"13.6 upbm affinity estimate (log intensity, higher = more binding, comparable within an allelic series)","13.8 upbm affinity estimate (log intensity, higher = more binding, comparable within an allelic series)","12.6 upbm affinity estimate (log intensity, higher = more binding, comparable within an allelic series)","13.4 upbm affinity estimate (log intensity, higher = more binding, comparable within an allelic series)","13.1 upbm affinity estimate (log intensity, higher = more binding, comparable within an allelic series)","14.5 upbm affinity estimate (log intensity, higher = more binding, comparable within an allelic series)","13.3 upbm affinity estimate (log intensity, higher = more binding, comparable within an allelic series)","8.59 upbm affinity estimate (log intensity, higher = more binding, comparable within an allelic series)","10.1 upbm affinity estimate (log intensity, higher = more binding, comparable within an allelic series)","12.9 upbm affinity estimate (log intensity, higher = more binding, comparable within an allelic series)","12 upbm affinity estimate (log intensity, higher = more binding, comparable within an allelic series)","9.64 upbm affinity estimate (log intensity, higher = more binding, comparable within an allelic series)","12 upbm affinity estimate (log intensity, higher = more binding, comparable within an allelic series)","11.2 upbm affinity estimate (log intensity, higher = more binding, comparable within an allelic series)","11.9 upbm affinity estimate (log intensity, higher = more binding, comparable within an allelic series)","10.8 upbm affinity estimate (log intensity, higher = more binding, comparable within an allelic series)","7.94 upbm affinity estimate (log intensity, higher = more binding, comparable within an allelic series)","13.7 upbm affinity estimate (log intensity, higher = more binding, comparable within an allelic series)","8.2 upbm affinity estimate (log intensity, higher = more binding, comparable within an allelic series)","8.72 upbm affinity estimate (log intensity, higher = more binding, comparable within an allelic series)"
ATAATTAC,"12.6 upbm affinity estimate (log intensity, higher = more binding, comparable within an allelic series)","13.5 upbm affinity estimate (log intensity, higher = more binding, comparable within an allelic series)","12 upbm affinity estimate (log intensity, higher = more binding, comparable within an allelic series)","12.6 upbm affinity estimate (log intensity, higher = more binding, comparable within an allelic series)","12.8 upbm affinity estimate (log intensity, higher = more binding, comparable within an allelic series)","14.2 upbm affinity estimate (log intensity, higher = more binding, comparable within an allelic series)","13.1 upbm affinity estimate (log intensity, higher = more binding, comparable within an allelic series)","8.56 upbm affinity estimate (log intensity, higher = more binding, comparable within an allelic series)","9.76 upbm affinity estimate (log intensity, higher = more binding, comparable within an allelic series)","12.5 upbm affinity estimate (log intensity, higher = more binding, comparable within an allelic series)","11.6 upbm affinity estimate (log intensity, higher = more binding, comparable within an allelic series)","9.02 upbm affinity estimate (log intensity, higher = more binding, comparable within an allelic series)","11.4 upbm affinity estimate (log intensity, higher = more binding, comparable within an allelic series)","10.7 upbm affinity estimate (log intensity, higher = more binding, comparable within an allelic series)","11.1 upbm affinity estimate (log intensity, higher = more binding, comparable within an allelic series)","10.3 upbm affinity estimate (log intensity, higher = more binding, comparable within an allelic series)","7.95 upbm affinity estimate (log intensity, higher = more binding, comparable within an allelic series)","13.7 upbm affinity estimate (log intensity, higher = more binding, comparable within an allelic series)","7.97 upbm affinity estimate (log intensity, higher = more binding, comparable within an allelic series)","8.66 upbm affinity estimate (log intensity, higher = more binding, comparable within an allelic series)"
AATTAATG,"12.1 upbm affinity estimate (log intensity, higher = more binding, comparable within an allelic series)","13.4 upbm affinity estimate (log intensity, higher = more binding, comparable within an allelic series)","11.8 upbm affinity estimate (log intensity, higher = more binding, comparable within an allelic series)","12.1 upbm affinity estimate (log intensity, higher = more binding, comparable within an allelic series)","12.5 upbm affinity estimate (log intensity, higher = more binding, comparable within an allelic series)","14 upbm affinity estimate (log intensity, higher = more binding, comparable within an allelic series)","12.5 upbm affinity estimate (log intensity, higher = more binding, comparable within an allelic series)","8.41 upbm affinity estimate (log intensity, higher = more binding, comparable within an allelic series)","9.48 upbm affinity estimate (log intensity, higher = more binding, comparable within an allelic series)","12.6 upbm affinity estimate (log intensity, higher = more binding, comparable within an allelic series)","11.4 upbm affinity estimate (log intensity, higher = more binding, comparable within an allelic series)","9.35 upbm affinity estimate (log intensity, higher = more binding, comparable within an allelic series)","11.3 upbm affinity estimate (log intensity, higher = more binding, comparable within an allelic series)","10.7 upbm affinity estimate (log intensity, higher = more binding, comparable within an allelic series)","10.7 upbm affinity estimate (log intensity, higher = more binding, comparable within an allelic series)","10.3 upbm affinity estimate (log intensity, higher = more binding, comparable within an allelic series)","7.86 upbm affinity estimate (log intensity, higher = more binding, comparable within an allelic series)","13.2 upbm affinity estimate (log intensity, higher = more binding, comparable within an allelic series)","7.83 upbm affinity estimate (log intensity, higher = more binding, comparable within an allelic series)","8.55 upbm affinity estimate (log intensity, higher = more binding, comparable within an allelic series)"
